Compound activity as filed in PubChem BioAssay.
Shiga toxin inh – inhibitors of Shiga toxin in Vero cells; Vero cells, Shiga toxin protein synthesis inhibition reporter; inhibition, % at 38.7 µM; 9.2% of 290,000 active; AID 2315; in the data active means inhibition mostly above about 28%, no sharp cut-off; inactive means mostly below about 43%
LmPK inhibitor – LmPK (Leishmania mexicana) enzyme inhibition. 0.37% of 290,000 active. Potency, µM (doses to about 57.5 µM), usual class: inhibitors. Q27686. purified LmPK, Kinase-Glo ATP luminescence, 1 h
Target sequence (Q27686 whole entry, looked up): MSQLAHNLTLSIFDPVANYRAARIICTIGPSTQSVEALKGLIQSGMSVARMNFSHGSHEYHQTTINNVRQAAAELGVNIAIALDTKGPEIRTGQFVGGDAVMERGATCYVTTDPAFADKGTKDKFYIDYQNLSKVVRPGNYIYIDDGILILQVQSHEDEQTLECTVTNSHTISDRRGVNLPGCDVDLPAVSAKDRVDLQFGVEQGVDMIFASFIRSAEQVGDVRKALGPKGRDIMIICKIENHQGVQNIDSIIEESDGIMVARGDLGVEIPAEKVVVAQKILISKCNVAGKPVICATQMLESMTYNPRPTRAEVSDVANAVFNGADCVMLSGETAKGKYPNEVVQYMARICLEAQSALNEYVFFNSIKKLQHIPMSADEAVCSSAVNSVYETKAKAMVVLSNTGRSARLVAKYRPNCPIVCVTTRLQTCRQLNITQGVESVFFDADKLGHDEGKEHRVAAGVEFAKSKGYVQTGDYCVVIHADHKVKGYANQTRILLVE
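Screened at intermediate enzyme activity to detect both inhibitors and activators: LmPK at 0.1 nM, with a 0.5 nM enzyme column as activation reference. PEP 0.5 mM, ADP 0.1 mM; ATP detected by luminescence after 1 h.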
Giardia FBPA inh – blocks Giardia fructose-bisphosphate aldolase activity; A8B2U2; purified Giardia FBPA; Potency, µM (highest dose often 59.6 µM), hits mostly inhibitors; 0.71% of 290,000 active; AID 2451; further: nearly all actives have a fitted effect of over 55% in size
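Giardia FBPA (40 nM reagent) was preincubated 10 min at RT with compound (up to 57.5 uM final), then substrate plus GAPDH/TPI/NAD/arsenate coupling system with diaphorase/resazurin was added; resorufin fluorescence (525/598 nm) was read after 20 min.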
CHX counter – counter-screen for Shiga toxin inhibitors: cycloheximide protein synthesis inhibition; 12% of 300,000 active; cell reporter, cycloheximide protein synthesis inhibition counterscreen; max response, %; in the data active means max response mostly above about 13%, no sharp cut-off; inactive means mostly below about 14%; further: read at 38.3 µM for the half of the compounds with a filed dose
Tb PYK inh – inhibitors of Trypanosoma brucei pyruvate kinase; Q57TT1; TbPYK enzyme, Kinase-Glo Plus ATP luminescence, 45 min; Potency, µM (highest dose often 76.8 µM), hits mostly inhibitors; 0.12% of 410,000 active; AID 624173; further: nearly all actives have a fitted effect of over 50% in size
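Screened from lowest to highest concentration, compounds were pinned into TbPYK/substrate mixtures, and ADP (130 uM final) was added. Plates sat at room temperature for 45 min prior to Kinase-Glo Plus detection by luminescence.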
RE007 growth inh – less growth of the S. pombe RE007 Vpr strain; S. pombe RE007 Vpr strain, BacTiter-Glo ATP luminescence, 24 h; Potency, µM (doses to about 92.2 µM), hits mostly inhibitors; 0.21% of 360,000 active; AID 651644; active means well fitted falling curve with a large enough effect; inconclusive means small, poorly fitted or top-dose-only effect; inactive means no such curve, though single readings can be large or run the other way; further: nearly all actives have a fitted effect of over 50% in size
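Fission yeast strain RE007, carrying one chromosomally integrated HIV-1 vpr copy, was seeded at OD 0.01 in PMG+AL medium with 23 nL pinned compound. After 24 h at 30 °C and 99% humidity, viability was read by BacTiter-Glo luminescence.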
Large screens that a line does not name were inactive. The full list was thinned out, with hits kept by preference. Unless noted, the call rests on the fitted dose curve; in most records, active means well fitted curve in the direction sought with a large enough effect; inconclusive means small, poorly fitted or top-dose-only effect, or another doubt; inactive means no such curve, though single readings can be large; an effect the other way counts as inactive or inconclusive.

O=C(CSCc1ccc(F)cc1)N1CCOCC1	Shiga toxin inh 82, CHX counter 58
COC(=O)C/C=C/C(C)C(OC)c1ccccc1Br (centres undefined)	none (no result: Shiga toxin inh, LmPK inhibitor, CHX counter, Tb PYK inh, RE007 growth inh)
CCn1cc(C=C2C(=O)c3ccccc3C2=O)c2ccccc21	CHX counter 12
Cn1nnc(NC(=O)c2cccs2)n1	none
CC(=O)N1N=C(c2ccc(Br)cc2)CC1c1ccc(Br)cc1 (centres undefined)	none (no result: Shiga toxin inh, LmPK inhibitor, Giardia FBPA inh, CHX counter)
CCN(CC)S(=O)(=O)c1ccc(C(=O)OCC(=O)Nc2ccc(-c3nc4ccc(C)cc4s3)cc2)cc1	Shiga toxin inh 115, CHX counter 74
O=C(CSc1ccc(-c2ccccn2)nn1)c1ccc(F)cc1	Shiga toxin inh 51, Giardia FBPA inh inconclusive, CHX counter 33
COc1cccc(NC(=O)N(Cc2c[nH]c3ccccc23)C2CCCCC2)c1	none (no result: Shiga toxin inh, LmPK inhibitor, Giardia FBPA inh, CHX counter, RE007 growth inh)
Cc1cccc(NC(=O)c2c(NC(=O)c3ccccc3)sc3c2CCC3)c1	none (no result: Shiga toxin inh, LmPK inhibitor, Giardia FBPA inh, CHX counter, RE007 growth inh)
COc1ccc(CC(NC(C)=O)C(=O)N2CCN(C(=O)Nc3ccc(Cl)cc3)CC2)cc1OC (centres undefined)	CHX counter 14
CCOc1cc(/C=C2/C(=N)N3C(=NC2=O)SN=C3S(C)(=O)=O)ccc1OS(=O)(=O)c1ccccc1	none (no result: Giardia FBPA inh)
O=C(/C=C/c1cccc(Cl)c1)NCc1cccs1	Shiga toxin inh 41, CHX counter 38
Cc1ccc(N2C(=O)CS/C2=N\C(=S)Nc2ccccc2)cc1	none
COC(=O)c1ccc(-c2nc(O)c(C)s2)cc1	none
COc1cc(SC)ccc1C(=O)Nc1ccccn1	CHX counter 34
COC(=O)c1ccc(NC(=O)CN(Cc2ccccc2)S(=O)(=O)c2ccc(Cl)cc2)cc1	none (no result: Shiga toxin inh, LmPK inhibitor, Giardia FBPA inh, CHX counter, RE007 growth inh)
Cc1ccc(C(=O)N=c2sccn2C)cc1C	RE007 growth inh inconclusive (no result: Giardia FBPA inh)
C=CCSc1nncn1/N=C/c1ccc(OC)cc1	Shiga toxin inh 76.5, CHX counter 37.2
N#CC1=C(N)C(C#N)(C#N)C(c2cccnc2)C2CCCC=C12 (centres undefined)	Giardia FBPA inh 4.46µM (no result: Tb PYK inh, RE007 growth inh)
N#C/C(=C\c1c[nH]c2ccccc12)C(=O)NCC1CCCO1 (centres undefined)	Shiga toxin inh 54, CHX counter 31
O=c1ccc2ccc(O)c(O)c2o1	Giardia FBPA inh 10µM (no result: Shiga toxin inh, LmPK inhibitor, CHX counter, Tb PYK inh, RE007 growth inh)
Cc1cccc(OCc2nnc(SCC(=O)O)n2-c2ccccc2)c1	none
c1ccc(-n2nnc(-c3nccs3)n2)cc1	none (no result: Shiga toxin inh, LmPK inhibitor, Giardia FBPA inh, CHX counter)
Cc1ccc(Cl)cc1N1CCN(C(=O)Cn2cnc3sc(C)c(S(=O)(=O)N4CCC(C)CC4)c3c2=O)CC1	none (no result: Shiga toxin inh, LmPK inhibitor, Giardia FBPA inh, CHX counter, RE007 growth inh)
CC(=NCCO)c1c(O)n(C2CCCCC2)c(=O)[nH]c1=O	none
Cc1ccc(SCC(=O)N2CCc3ccccc32)cc1	Shiga toxin inh 53, CHX counter 46
O=C(CSc1ncn[nH]1)c1cc2ccccc2o1	CHX counter 19.7
O=C(O)c1ccc(-c2ccc3cc(C45CC6CC(CC(C6)C4)C5)c(O)cc3c2)cc1	Shiga toxin inh 28, CHX counter 45 (no result: LmPK inhibitor, Tb PYK inh, RE007 growth inh)
CCN(CC)S(=O)(=O)c1ccc(N2CC(C(=O)NC3(C)CCS(=O)(=O)C3)CC2=O)cc1 (centres undefined)	none (no result: Shiga toxin inh, LmPK inhibitor, Giardia FBPA inh, CHX counter)
O=[N+]([O-])c1ccccc1CNCCO	none (no result: Shiga toxin inh, LmPK inhibitor, Giardia FBPA inh, CHX counter)
Cc1ccc(Nc2nc(N)nc(CSc3nccn3C)n2)cc1	Shiga toxin inh 69, CHX counter 52
O=C(N/C(=C/c1ccc(Cl)cc1)c1nc2ccccc2[nH]1)c1ccco1	none
CC1CCCN(C(=O)COC(=O)C2=COCCO2)C1 (centres undefined)	none (no result: Shiga toxin inh, LmPK inhibitor, Giardia FBPA inh, CHX counter)
COc1ccc(Cl)cc1Nc1cc(C)nc2nc(-c3ccccc3C)nn12	none (no result: Shiga toxin inh, LmPK inhibitor, Giardia FBPA inh, CHX counter, RE007 growth inh)
O=C(Nc1ccc(Br)cc1)C1Cc2ccccc2O/C1=N\O (centres undefined)	Shiga toxin inh 111, CHX counter 55
Clc1cccc(Cl)c1C1=NOC(c2nnc(-c3ccccc3)o2)C1 (centres undefined)	Shiga toxin inh 108.1, CHX counter 50.1
c1coc(CNc2nc3ccccc3s2)c1	Shiga toxin inh 80, CHX counter 51
CCOC(=O)C1(Cc2ccccc2C)CCCN(C(=O)c2ccnn2C)C1 (centres undefined)	none
COCCN1CCN(C(=O)c2ccc3nc(Cc4ccc(OC)c(OC)c4)oc3c2)CC1	none (no result: Giardia FBPA inh)
CCC(Oc1ccccc1)C(=O)N1CCC(C(N)=O)CC1 (centres undefined)	Shiga toxin inh 42, CHX counter 18
CCOC(=O)c1cnc(SCc2ccc(C(C)(C)C)cc2)nc1N	none
COc1ccc(Cc2nnc(NC(=O)C3CCCO3)s2)cc1 (centres undefined)	CHX counter 24
COc1ccc(Nc2ncccc2C(=O)Nc2ccccc2)cc1	Tb PYK inh inconclusive, RE007 growth inh inconclusive
CC(=O)c1cccc(NC(=S)Nc2cccc3ccccc23)c1	Shiga toxin inh 83, CHX counter 44
O=C(CSc1nncn1-c1ccccc1F)NC1CC1	none (no result: Shiga toxin inh, LmPK inhibitor, Giardia FBPA inh, CHX counter)
CC(=O)c1cnc(-c2ccccn2)s1	CHX counter 34
O=C(NCCc1c[nH]c2ccccc12)c1cc(Cl)c2c(c1)OCO2	Shiga toxin inh 96, CHX counter 48
c1ccc(C2COC(c3cccs3)=N2)cc1 (centres undefined)	CHX counter 23
CCCOc1ccc(C2C(=O)N(C3CCCCCC3)CC(=O)N2CCC)cc1OC (centres undefined)	none (no result: Shiga toxin inh, LmPK inhibitor, Giardia FBPA inh, CHX counter, RE007 growth inh)
COc1cc(C(=O)OCCN2CCOCC2)cc(OC)c1OC	none
CC(C)n1c(NCc2nc3ccccc3n2C)nc2ccccc21	none
O=C(O)/C=C/C(=O)Nc1ccc(-c2ccccc2)cc1	Shiga toxin inh 92, CHX counter 45, RE007 growth inh inconclusive
Cc1oc(C(C)(C)C)cc1C(=O)Nc1ccc(C(=O)O)cc1	CHX counter 36
O=C(Nc1ccccc1)C1=C[C@@H](c2ccc(C(F)(F)F)cc2)C[C@@H](OCc2ccc(CO)cc2)O1	none
O=C(CCN1C(=O)c2ccccc2C1=O)Nc1ccc(-c2nc3ccccc3s2)cc1	Shiga toxin inh 110, CHX counter 33
COC(=O)C1=C(C(=O)OC)[C@@H]2Nc3ccccc3[C@@]23C[C@@H](C(=O)OC)N(S(=O)(=O)c2cccs2)C3=N1	none (no result: Shiga toxin inh, CHX counter, Tb PYK inh, RE007 growth inh)
CN(c1ncnc2onc(-c3cccc(Cl)c3)c12)C1CCCCC1	none (no result: Shiga toxin inh, LmPK inhibitor, Giardia FBPA inh, CHX counter, RE007 growth inh)
CCn1c(SCC(=O)NNC(=O)c2ccc(OC)cc2)nnc1C1CC1	none
